Source: PubChem BioAssay
Shown is part of a subset that was picked to be rich in hits.
Methyltransferases – Primary Screen for Target Class Profiling of Small Molecule Inhibitors of Methyltransferases; calls only at 40 µM; hit rate 3.9% among 25,000; purified enzyme, MTase-Glo SAH luminescence; hits give low values; call rule not given here
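Each enzyme was reacted with SAM and its substrate, with compounds tested once at 40 uM; SAH formed was read by MTase-Glo luminescence.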
Each line names hits and unclear results; the compound was inactive in the other large screens; ! = a repeat was not active.

CN1C(=O)c2cc(C(=O)NC3CCCCC3)nn2CC1(C)C(=O)NC1CCCC1 (stereo not given)	none
CCOc1cccc(C2c3cccn3-c3sc4c(c3CN2C(=O)NCCCOC)CCCC4)c1 (stereo not given)	none
Cc1cc2c(cc1S(=O)(=O)Nc1ccccc1)n(C)c(=O)n2C	none
Cn1c(=O)c2ccc(C(=O)NC3CCCC3)cc2n2c(=O)n(Cc3ccccc3F)nc12	none
CN(Cc1cccs1)c1ncnc2ccc(-c3ccc4c(c3)OCO4)cc12	Methyltransferases active
c1ccc(CC2=NOC3(CCN(Cc4c[nH]c5ccccc45)CC3)C2)cc1	none
CC1=CCC[C@@H]2[C@](CCc3ccoc3)(C(=O)O)[C@H](C)CC[C@@]12C	none
Cc1ccc([C@H]2Nc3ccc(S(=O)(=O)Nc4ccc(C)c(Cl)c4)cc3[C@H]3C=CC[C@H]32)cc1	none
CCCn1c(=O)c2ccccc2n2c(=O)n(CC(=O)c3ccc(OC)c(OC)c3)nc12	none
CC(C)C1c2cccn2CCN1C(=O)Nc1cccc(F)c1 (stereo not given)	none
C=C[C@H]1[C@H](O[C@@H]2O[C@H](CO)[C@@H](O)[C@H](O)[C@H]2O)OC=C(C(=O)OC)[C@H]1C/C=C(/C=O)[C@@H]1C(C(=O)OC)=CO[C@@H](O[C@@H]2O[C@H](CO)[C@@H](O)[C@H](O)[C@H]2O)[C@@H]1C=C	Methyltransferases active
COc1ccc(-c2oc3ccc(C)cc3c(=O)c2O)cc1OC	Methyltransferases active
Cc1ccccc1CN1C(=O)c2cc3sccc3n2CC1(C)C(=O)NC1CCCCCCC1 (stereo not given)	none
COc1ccc(OC)c(S(=O)(=O)N2CCC3(CC2)CC(CC(=O)N(C)C)CCO3)c1 (stereo not given)	none
CC1(C(=O)Nc2ccccc2F)COCc2cnc(Nc3ccccc3)nc21 (stereo not given)	none
COc1ccc(CNC(=O)c2cc3n(n2)CC(C)(C(=O)NC2CCCCC2)N(C)C3=O)c(OC)c1 (stereo not given)	none
CC(C)Cn1c(=O)c2ccccc2n2c(=O)n(Cc3c(F)cccc3Cl)nc12	none
O=C(O)c1ccc(O)c2ncc(N3CCCN(CCc4cccc5ccccc45)CC3)cc12	Methyltransferases active
COCCCN1C(=O)c2ccc(-c3ccccc3)n2CC1(C)C(=O)NC1CCCCCC1 (stereo not given)	none
O=C(Cn1c(=O)oc2cc(S(=O)(=O)N3CCCC3)ccc21)NCCC1=CCCCC1	none
O=C1C(SCCO)=C(SCCO)C(=O)c2ccccc21	Methyltransferases active
CCCn1c(=O)c2ccc(C(=O)NC3CCCC3)cc2n2c(=O)n(CC(=O)NC(C)(C)C)nc12	none
CCc1cc2c(cc3n2CC(C)(C(=O)NC2CCCCCC2)N(Cc2cccc(F)c2)C3=O)s1 (stereo not given)	none
CCOCCCN1C(=O)c2ccc(-c3ccccc3)n2CC1(C)C(=O)NC1CCCCCCC1 (stereo not given)	none
O=C(O)c1ccc(CC2CCN(Cc3ccccn3)C2)cc1 (stereo not given)	none
Clc1ccc(C2Nc3ccc4ccccc4c3C3C=CCC32)cc1 (stereo not given)	none
C/C=C(\C)C(=O)O[C@H]1[C@@H](O[C@]2(COC(=O)CC(C)C)O[C@H](COC(=O)C(C)C)[C@@H](OC(C)=O)[C@@H]2O)O[C@H](COC(C)=O)[C@@H](O)[C@@H]1O	Methyltransferases active
COc1cc(/C=C/C(=O)O[C@H]2[C@@H]3C=CO[C@@H](O[C@@H]4O[C@H](CO)[C@@H](O)[C@H](O)[C@H]4O)[C@@H]3[C@@]3(CO)O[C@@H]23)ccc1O	Methyltransferases active
CC(C)CCNC(=O)CCc1nnc2n(Cc3ccc(F)cc3)c(=O)c3ccccc3n12	none
CCCNC(=O)N1Cc2c(sc3c2CCCC3)-n2cccc2C1C(C)C (stereo not given)	none
Cc1[nH]c(=O)c(C#N)cc1-c1ccncc1	none
NC(=O)CN1C(=O)[C@@H]2CN(C(=O)c3cccs3)CCN2C1=O	none
Cc1[nH]c(=O)c(C#N)cc1-c1ccc2nccn2c1	Methyltransferases active
CC1(C(=O)NCc2ccccc2)Cn2c(nc3ccccc32)C(=O)N1CCCc1ccccc1 (stereo not given)	none
Cc1c(O)cc(O)c2c(=O)c(O)c(-c3ccc(O)c(O)c3)oc12	Methyltransferases active
Cc1ccc(NC(=O)Cn2c(=O)oc3cc(S(=O)(=O)N4CCCC4)ccc32)cc1Cl	none
CCCN1C(=O)c2c(C(=O)NCc3ccc(CC)cc3)ncn2CC1(C)C(=O)NC1CCCC1 (stereo not given)	none
CCCCNc1ncc(C(=O)NCc2ccc(-n3ccnc3)cc2)c(NC2CCC(O)CC2)n1 (stereo not given)	Methyltransferases active
Cc1ccc2nc(Nc3ccc4c(c3)n(C)c(=O)n4C)c(-n3nc(C)cc3C)nc2c1	none
COc1ccccc1CCNC(=O)CCCn1ccc2cc(S(=O)(=O)N3CCCC3)ccc21	none
C=Cc1ccc(Cn2nc3n(Cc4ccc(F)cc4)c(=O)c4ccccc4n3c2=O)cc1	none
CN(CCN1C(=O)c2cc3occc3n2CC1(C)C(=O)NC1CCCCCC1)C1CCCCC1 (stereo not given)	none
CN1C(=O)c2cc(C(=O)NCc3cccc(Cl)c3)nn2CC1(C)C(=O)NCc1ccccc1 (stereo not given)	none
O=C(CCc1nnc2n(CCc3ccccc3)c(=O)c3ccccc3n12)NCCc1ccccc1	none
O=C1c2ccccc2C(=O)c2cc(S(=O)(=O)NCCO)ccc21	none
CC1(C(=O)NC2CCCCCC2)Cn2c(cc3sccc32)C(=O)N1Cc1ccccn1 (stereo not given)	none
O=C(CCCc1nnc2n3nc(-c4ccccc4)nc3c3ccccc3n12)NCc1ccccc1	none
COC[C@H]1C[C@@H](NC(=O)Nc2cccnc2)[C@H](O)[C@@H]1O	none
Cc1ccccc1Cn1nc2n(CC(C)C)c(=O)c3ccc(C(=O)NC4CCCC4)cc3n2c1=O	none
Cc1cc(C)cc(Nc2nc(C)cc(=O)n2CC(=O)Nc2cccc(C(F)(F)F)c2)c1	none
CN1CCN(Cc2nnc(C(=O)N3CCC[C@@H]3c3ccc(Br)cc3)n2Cc2ccccc2)CC1	none
COc1ccc2cc3n(c2c1)CC(C)(C(=O)NC1CCCC1)N(c1ccc(C)cc1)C3=O (stereo not given)	none
Cc1ccc(-c2nnn3c2nc(NCc2ccccc2)c2ccccc23)cc1	none
COc1cccc(CN2C(=O)c3cc4occc4n3CC2(C)C(=O)NC2CCCC(C)C2C)c1 (stereo not given)	none
N#Cc1c(O)c2c(-c3ccc(-c4ccccc4O)cc3)csc2[nH]c1=O	Methyltransferases active!
CCOC(=O)c1cc2n(n1)CC(C)(C(=O)NCCCOC)N(c1ccc3c(c1)OCO3)C2=O (stereo not given)	none
CCc1cc2c(cc3n2CC(C)(C(=O)NC2CCCCCC2)N(Cc2ccccc2)C3=O)s1 (stereo not given)	none
CCOCCCNC(=O)c1cc2n(n1)CC(C)(C(=O)NC1CCCC1)N(CC)C2=O (stereo not given)	none
CCCn1c(=O)c2cc(Cl)ccc2n2c(=O)n(CC(=O)c3ccc(OC)c(OC)c3)nc12	none
CC(=O)OC/C(=C/C(=O)O)CC[C@@H]1C(C)=CC(=O)[C@@H]2C(C)(C)CCC[C@@]12C	Methyltransferases active
CCCCNc1ccc(-c2ccc(CN3CCOCC3)cn2)c(NC2CCC(O)CC2)c1 (stereo not given)	none
